# Laboratory results reported in ChEMBL document CHEMBL3988442, “University of Dundee, Small-Polar-MMV Screening Library” (2021).
# For some assays here: Measured potencies and affinities stand elsewhere.
# Key:
# Design in all cases: scale not given: direction of the effect not stated beside the values
# [1] = target: Protein translocase subunit SecA (Escherichia coli (strain K12)) (UniProt P10408); experiment: Assay to Identify E. coli SecA ATPase Inhibitors; type: functional; details: 30 µM
# [2] = target: T1, Ubiquitin-activating enzyme e1, putative (Leishmania donovani (strain BPK282A1)) (UniProt E9BSI1); experiment: Leishmania donovani Ubiquitin Activating Enzyme (LdE1); type: functional; details: 30 µM
# T1 sequence (whole entry): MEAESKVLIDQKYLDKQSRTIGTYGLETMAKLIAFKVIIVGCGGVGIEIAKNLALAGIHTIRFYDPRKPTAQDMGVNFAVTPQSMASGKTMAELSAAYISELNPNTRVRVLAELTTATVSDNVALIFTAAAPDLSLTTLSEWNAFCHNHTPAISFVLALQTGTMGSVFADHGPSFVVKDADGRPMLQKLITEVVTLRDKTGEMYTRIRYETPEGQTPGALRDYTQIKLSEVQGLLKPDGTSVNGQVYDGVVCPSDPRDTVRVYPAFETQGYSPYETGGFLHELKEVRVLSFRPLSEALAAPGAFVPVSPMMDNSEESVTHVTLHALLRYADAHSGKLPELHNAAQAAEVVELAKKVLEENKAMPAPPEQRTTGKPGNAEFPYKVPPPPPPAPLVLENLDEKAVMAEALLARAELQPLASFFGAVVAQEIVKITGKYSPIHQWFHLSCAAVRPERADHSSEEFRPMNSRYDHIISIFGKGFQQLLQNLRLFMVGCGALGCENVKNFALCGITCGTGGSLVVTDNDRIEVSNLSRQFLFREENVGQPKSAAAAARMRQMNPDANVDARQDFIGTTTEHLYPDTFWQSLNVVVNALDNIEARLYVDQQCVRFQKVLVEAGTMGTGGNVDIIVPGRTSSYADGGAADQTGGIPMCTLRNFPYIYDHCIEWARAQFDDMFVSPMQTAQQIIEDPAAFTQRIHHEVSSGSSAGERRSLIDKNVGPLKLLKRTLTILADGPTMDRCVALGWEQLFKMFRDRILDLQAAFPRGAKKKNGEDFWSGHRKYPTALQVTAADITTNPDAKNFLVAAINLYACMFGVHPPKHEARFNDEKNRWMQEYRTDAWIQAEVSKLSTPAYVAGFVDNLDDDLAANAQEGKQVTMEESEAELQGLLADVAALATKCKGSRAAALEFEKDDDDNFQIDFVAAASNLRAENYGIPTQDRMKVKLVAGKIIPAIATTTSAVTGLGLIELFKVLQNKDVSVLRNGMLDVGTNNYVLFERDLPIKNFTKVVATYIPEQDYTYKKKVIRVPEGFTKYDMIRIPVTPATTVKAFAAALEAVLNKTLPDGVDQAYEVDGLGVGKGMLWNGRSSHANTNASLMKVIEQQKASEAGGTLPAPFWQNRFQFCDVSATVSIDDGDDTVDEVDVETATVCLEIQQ
# [3] = target: AMP-activated protein kinase, AMPK (Homo sapiens) (UniProt P54646+O43741+P54619+Q9UGJ0+Q9Y478+Q13131+Q9UGI9); experiment: AMP-dependent Kinase enzyme assay. An in vitro enzyme assay that detects ADP turnover that is directly proportional to AMPK activity. This uses naive AMPK that is activated during the assay with MK-8722; type: functional; details: 30 µM
# [4] = target: Sialic acid-binding Ig-like lectin 9 (Homo sapiens) (UniProt Q9Y336); experiment: Hs-Siglec9 ALPHAscreen SOP 20170721; details: 10 µM
# Sialic acid-binding Ig-like lectin 9 (Homo sapiens), sequence (Q9Y336 whole entry): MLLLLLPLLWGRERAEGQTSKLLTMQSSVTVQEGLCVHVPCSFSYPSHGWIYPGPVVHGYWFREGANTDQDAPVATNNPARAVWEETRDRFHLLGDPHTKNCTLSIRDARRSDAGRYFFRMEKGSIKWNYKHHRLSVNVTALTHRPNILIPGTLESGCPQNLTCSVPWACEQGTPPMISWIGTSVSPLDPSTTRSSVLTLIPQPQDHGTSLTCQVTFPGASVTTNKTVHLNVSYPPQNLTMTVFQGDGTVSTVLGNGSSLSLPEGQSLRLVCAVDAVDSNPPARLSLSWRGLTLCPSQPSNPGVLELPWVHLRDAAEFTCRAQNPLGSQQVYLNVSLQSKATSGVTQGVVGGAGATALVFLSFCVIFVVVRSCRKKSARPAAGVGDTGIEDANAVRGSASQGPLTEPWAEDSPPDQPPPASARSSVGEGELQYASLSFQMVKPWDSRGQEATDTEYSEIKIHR
# Trypanosoma cruzi = experiment: Trypanosoma cruzi phosphomannomutase and mannose-1-phosphate guanylyltransferase assay; type: functional; details: 10 µM
# [5] = target: T2, Arginase-2, mitochondrial (Homo sapiens) (UniProt P78540); experiment: in vitro enzyme assay to detect the production of urea directly proportional to the activity of Arginase II; type: functional; details: 33.3 µM; note: in the data most compounds retested in dose-response had high values
# T2 sequence (whole entry): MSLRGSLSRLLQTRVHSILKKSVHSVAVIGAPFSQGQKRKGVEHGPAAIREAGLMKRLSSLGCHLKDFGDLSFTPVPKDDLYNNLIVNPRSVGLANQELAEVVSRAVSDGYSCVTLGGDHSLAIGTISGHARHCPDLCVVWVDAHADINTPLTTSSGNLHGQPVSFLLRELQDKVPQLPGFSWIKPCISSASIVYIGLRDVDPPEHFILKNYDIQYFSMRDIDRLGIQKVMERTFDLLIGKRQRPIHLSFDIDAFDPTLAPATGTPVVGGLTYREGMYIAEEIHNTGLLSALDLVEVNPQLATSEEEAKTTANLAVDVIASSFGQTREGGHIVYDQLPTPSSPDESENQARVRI
# [6] = target: T3, Proteasome subunit beta (Trypanosoma cruzi) (UniProt O96673); experiment: Trypanosoma cruzi proteasome chymotrypsin-like activity (TcProtChymo) assay.; note: in the data most compounds retested in dose-response had high values; type: functional; details: 9.37 µM
# T3 sequence (whole entry): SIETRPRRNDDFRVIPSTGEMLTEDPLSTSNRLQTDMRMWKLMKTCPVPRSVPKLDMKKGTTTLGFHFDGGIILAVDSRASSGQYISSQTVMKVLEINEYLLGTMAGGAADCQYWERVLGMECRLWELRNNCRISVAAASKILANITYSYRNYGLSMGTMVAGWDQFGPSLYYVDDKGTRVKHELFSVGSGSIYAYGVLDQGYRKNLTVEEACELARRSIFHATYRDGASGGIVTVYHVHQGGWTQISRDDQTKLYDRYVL
# Homo sapiens = species: Homo sapiens; experiment: To identify inhibition of the IFN signalling (Jak-Stat) pathway via expression of an eGFP reporter gene under the control of an IFN-stimulated response element (ISRE) containing MxA promoter.; type: functional; details: 30 µM
# [7] = target: T4, Tyrosyl-tRNA synthetase, putative (Trypanosoma cruzi (strain CL Brener)) (UniProt Q4DSP6); experiment: Trypanosoma cruzi tyrosyl tRNA synthetase (TcYRS) _High Tyrosine SOP; type: functional; details: 30 µM; note: in the data most compounds retested in dose-response had high values
# T4 sequence (whole entry): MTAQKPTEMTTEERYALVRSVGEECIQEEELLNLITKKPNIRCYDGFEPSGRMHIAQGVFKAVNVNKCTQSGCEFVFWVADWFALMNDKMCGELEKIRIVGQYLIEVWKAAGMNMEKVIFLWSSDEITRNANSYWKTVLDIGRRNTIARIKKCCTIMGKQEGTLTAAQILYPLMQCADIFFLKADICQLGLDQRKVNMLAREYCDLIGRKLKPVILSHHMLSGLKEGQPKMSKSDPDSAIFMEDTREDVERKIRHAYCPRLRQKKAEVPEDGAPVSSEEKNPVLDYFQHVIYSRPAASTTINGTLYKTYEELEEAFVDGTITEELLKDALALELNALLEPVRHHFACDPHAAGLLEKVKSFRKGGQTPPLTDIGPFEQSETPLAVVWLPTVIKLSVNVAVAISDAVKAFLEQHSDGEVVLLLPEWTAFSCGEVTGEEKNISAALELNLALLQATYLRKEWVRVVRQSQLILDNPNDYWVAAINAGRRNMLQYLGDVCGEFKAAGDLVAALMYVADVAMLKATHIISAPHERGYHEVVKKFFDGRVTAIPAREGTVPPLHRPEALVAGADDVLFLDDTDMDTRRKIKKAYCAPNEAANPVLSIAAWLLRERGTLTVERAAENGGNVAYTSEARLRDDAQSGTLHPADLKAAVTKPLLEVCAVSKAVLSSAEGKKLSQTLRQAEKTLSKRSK
# [8] = target: T4, Tyrosyl-tRNA synthetase, putative (Trypanosoma cruzi (strain CL Brener)); experiment: Trypanosoma cruzi tyrosyl tRNA synthetase (TcYRS) SOP; type: functional; details: 30 µM
# [9] = target: Chromo domain-containing protein 1 (Saccharomyces cerevisiae (strain ATCC 204508 / S288c) (Baker's yeast)) (UniProt P32657); experiment: ScCHD-1 Enzyme Inhibition Assay; type: functional; details: 30 µM; note: in the data most compounds retested in dose-response had high values
# Chromo domain-containing protein 1 (Saccharomyces cerevisiae (strain ATCC 204508 / S288c) (Baker's yeast)), sequence (P32657 whole entry, the tested form may be a part): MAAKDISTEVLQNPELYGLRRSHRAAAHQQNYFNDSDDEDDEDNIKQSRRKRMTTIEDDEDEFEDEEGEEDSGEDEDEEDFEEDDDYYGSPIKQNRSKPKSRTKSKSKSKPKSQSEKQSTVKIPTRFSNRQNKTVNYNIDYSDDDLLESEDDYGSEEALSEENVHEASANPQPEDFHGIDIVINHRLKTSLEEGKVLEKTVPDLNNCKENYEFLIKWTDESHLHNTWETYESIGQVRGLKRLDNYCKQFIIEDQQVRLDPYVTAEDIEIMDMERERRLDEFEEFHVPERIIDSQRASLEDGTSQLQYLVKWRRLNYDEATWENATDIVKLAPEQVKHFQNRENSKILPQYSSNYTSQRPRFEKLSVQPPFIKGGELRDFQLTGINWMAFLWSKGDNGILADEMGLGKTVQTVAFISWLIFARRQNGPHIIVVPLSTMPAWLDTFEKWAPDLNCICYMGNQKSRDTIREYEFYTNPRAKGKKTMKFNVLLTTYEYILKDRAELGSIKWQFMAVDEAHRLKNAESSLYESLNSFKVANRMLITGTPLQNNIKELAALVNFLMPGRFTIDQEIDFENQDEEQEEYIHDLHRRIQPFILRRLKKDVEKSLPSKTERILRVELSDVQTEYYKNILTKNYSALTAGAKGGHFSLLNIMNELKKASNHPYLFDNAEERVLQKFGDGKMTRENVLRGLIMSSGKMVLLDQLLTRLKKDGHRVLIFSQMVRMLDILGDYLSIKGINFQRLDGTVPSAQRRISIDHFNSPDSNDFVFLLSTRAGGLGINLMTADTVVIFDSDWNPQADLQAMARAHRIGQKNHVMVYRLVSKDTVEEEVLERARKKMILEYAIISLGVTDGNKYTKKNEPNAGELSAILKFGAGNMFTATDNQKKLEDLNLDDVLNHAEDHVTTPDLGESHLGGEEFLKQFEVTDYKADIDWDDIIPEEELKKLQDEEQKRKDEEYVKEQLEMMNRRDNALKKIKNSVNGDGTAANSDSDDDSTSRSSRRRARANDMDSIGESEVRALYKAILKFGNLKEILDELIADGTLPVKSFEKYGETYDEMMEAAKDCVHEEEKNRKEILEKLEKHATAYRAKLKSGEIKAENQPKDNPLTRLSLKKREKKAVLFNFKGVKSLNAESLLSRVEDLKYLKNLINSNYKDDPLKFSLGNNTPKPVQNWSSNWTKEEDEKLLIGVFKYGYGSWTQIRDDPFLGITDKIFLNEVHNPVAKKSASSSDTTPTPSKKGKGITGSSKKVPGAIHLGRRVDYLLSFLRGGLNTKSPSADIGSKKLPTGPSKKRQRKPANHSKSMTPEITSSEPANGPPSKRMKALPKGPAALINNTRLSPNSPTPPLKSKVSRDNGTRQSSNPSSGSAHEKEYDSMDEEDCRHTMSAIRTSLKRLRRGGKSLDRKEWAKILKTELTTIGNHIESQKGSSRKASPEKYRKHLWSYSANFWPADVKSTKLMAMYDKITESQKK
# Protein translocase subunit SecA (Escherichia coli (strain K12)), sequence (P10408 whole entry): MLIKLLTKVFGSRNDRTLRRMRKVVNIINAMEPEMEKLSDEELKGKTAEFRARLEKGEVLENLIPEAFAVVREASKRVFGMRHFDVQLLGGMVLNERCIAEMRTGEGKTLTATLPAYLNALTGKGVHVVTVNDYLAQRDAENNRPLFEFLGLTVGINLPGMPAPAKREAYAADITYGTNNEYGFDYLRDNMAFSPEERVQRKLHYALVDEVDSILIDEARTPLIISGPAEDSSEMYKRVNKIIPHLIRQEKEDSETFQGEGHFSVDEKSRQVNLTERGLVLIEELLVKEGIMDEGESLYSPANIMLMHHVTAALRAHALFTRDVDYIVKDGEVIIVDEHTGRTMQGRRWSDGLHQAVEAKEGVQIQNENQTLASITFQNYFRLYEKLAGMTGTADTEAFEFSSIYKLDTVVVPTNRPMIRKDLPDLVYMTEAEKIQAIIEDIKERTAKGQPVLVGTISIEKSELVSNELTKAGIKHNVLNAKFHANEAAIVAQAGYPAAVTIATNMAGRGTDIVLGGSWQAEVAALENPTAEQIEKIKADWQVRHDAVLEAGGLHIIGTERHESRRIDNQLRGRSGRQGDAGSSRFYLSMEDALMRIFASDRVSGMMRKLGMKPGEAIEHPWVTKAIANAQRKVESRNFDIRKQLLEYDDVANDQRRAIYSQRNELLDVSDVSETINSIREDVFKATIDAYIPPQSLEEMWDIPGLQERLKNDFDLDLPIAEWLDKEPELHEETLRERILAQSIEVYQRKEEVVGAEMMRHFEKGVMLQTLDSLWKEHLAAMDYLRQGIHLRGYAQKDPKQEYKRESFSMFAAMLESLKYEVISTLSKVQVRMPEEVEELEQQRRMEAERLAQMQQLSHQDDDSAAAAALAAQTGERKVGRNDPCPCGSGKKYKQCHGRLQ
Structure (SMILES),Percent Effect [1],Percent Effect [2],Percent Effect [3],Percent Effect [4],Percent Effect (Trypanosoma cruzi),Percent Effect [5],Percent Effect [6],Percent Effect (Homo sapiens),Percent Effect [7],Percent Effect [8],Percent Effect [9]
COc1cccc(Cc2nnc(SC3CCOC3=O)o2)c1 (stereo unspecified),-4.53%,-2.67%,-9.71%,15.1%,2.04%,0.521%,5.41%,5.46%,-4.92%,8.64%,-2.72%
c1cncc(COCC2CN(Cc3ccco3)Cc3ccnn3C2)c1 (stereo unspecified),-3%,13.5%,-6.55%,4.29%,-0.0978%,6.2%,5.06%,9.51%,7.53%,13.6%,-2.33%
CC(=O)N(Cc1ncc(C(C)C)o1)C1CCN(CCn2cccn2)C1 (stereo unspecified),0.67%,10.8%,-13.2%,0.985%,2.69%,0.924%,18.9%,-1.48%,14.8%,1.22%,-4.25%
Cc1cc(C[S+]([O-])CC(=O)NCc2cccs2)no1 (stereo unspecified),-6.18%,10.4%,3.08%,10.1%,1.87%,-6.05%,1.01%,5.94%,8.74%,19.5%,-5.87%
COc1ccc2c(c1)CCN(CCC(=O)NC1CCCCC1)CC2,-1.36%,2.7%,-5.04%,1.78%,5.41%,-1.43%,15.3%,14.6%,6.88%,12.2%,-1.4%
COc1ccc(CN2C[C@@H](OCc3csc(C)n3)[C@H]3COC[C@H]32)cc1,-4.6%,2.74%,-10.5%,0.865%,-2.78%,-0.399%,2.65%,-6.15%,2.08%,8.64%,-3.52%
CCc1ncc2c(n1)CN(Cc1nc(C)c(C)o1)CC2,-3.48%,2.74%,-53%,-5.63%,-1.76%,6.82%,9.94%,10.1%,5.38%,10%,-5.18%
Cn1cc(N2CC3(CCN(CC4CCOCC4)CC3)OCC2=O)cn1,-1.91%,9.33%,1.65%,6.72%,-0.197%,2.99%,19.8%,17.2%,4.23%,12.8%,-4.82%
CC(C)n1ncc2c1NC(=O)CC21C(=O)Nc2c(Cl)cccc21 (stereo unspecified),-1.42%,-1.33%,3.7%,7%,-0.393%,-6.87%,0.185%,34%,1.06%,2.56%,-2%
Cc1cc(C)n(CC2CN(Cc3nc(-c4ccoc4)no3)CCO2)n1 (stereo unspecified),-0.455%,16.2%,-10.1%,0.775%,6.51%,-2.81%,5.22%,7.72%,3.45%,18.5%,-11.6%
COC(=O)CNC(=O)CSCc1nc(O)c2c(C)c(C)sc2n1,-1.31%,-6.67%,14.7%,4.89%,-3.93%,3.7%,9.8%,-3.69%,3.17%,0%,-4.91%
CCNC(=O)c1nc2c(s1)CCCN2S(C)(=O)=O,-5.43%,24%,-3.85%,-4.95%,0.772%,-56.8%,5.81%,22.1%,-6.25%,15%,-18.4%
Cc1ccccc1[C@@H]1CN(C(=O)c2ccc3[nH]nnc3c2)C[C@H]1C(=O)O,-4.25%,-11%,4.06%,1.72%,-5.75%,0.399%,8.65%,2.78%,3.12%,3.7%,2.93%
Cc1ncc(CN2Cc3ccccc3O[C@]3(CC[C@H](CO)CC3)C2)cn1,-1.38%,6.76%,8.93%,6.44%,-2.57%,0.696%,0.78%,8.08%,3.23%,9.09%,-4.96%
O=C(NCCN1CCOCC1)c1cc(-c2ccc3c(c2)CCO3)n[nH]1,-4.45%,9.33%,3.38%,-3.18%,1.57%,-5.11%,1.48%,-12.9%,5.29%,7.69%,-6.47%
CN(CC(N)=O)S(=O)(=O)c1ccc(F)cc1Cl,-4.21%,-5.48%,0.145%,5.52%,-0.794%,0.399%,6.59%,16.6%,13.5%,21%,-3.16%
